Screens from PubChem BioAssay.
Rows were chosen to be rich in hits. Some 8.7% of all compounds tested hit in one or more screens of this group.
G9a block = qHTS Assay for Inhibitors of Histone Lysine Methyltransferase G9a; Histone-lysine N-methyltransferase EHMT2 (Homo sapiens), Q96KQ7; G9a H3K9 monomethylation, AlphaScreen, 2 h; Potency, µM (highest dose often 102 µM), without a hit: at the top dose activity, negative = inhibition, usual class: inhibitors; 8.8% of 350,000 active; also: % is scaled to controls: 0 for no effect and ±100 for the full control effect; nearly all actives have a fitted effect of over 75% in size
Target sequence (Q96KQ7 913-1193 limits assumed): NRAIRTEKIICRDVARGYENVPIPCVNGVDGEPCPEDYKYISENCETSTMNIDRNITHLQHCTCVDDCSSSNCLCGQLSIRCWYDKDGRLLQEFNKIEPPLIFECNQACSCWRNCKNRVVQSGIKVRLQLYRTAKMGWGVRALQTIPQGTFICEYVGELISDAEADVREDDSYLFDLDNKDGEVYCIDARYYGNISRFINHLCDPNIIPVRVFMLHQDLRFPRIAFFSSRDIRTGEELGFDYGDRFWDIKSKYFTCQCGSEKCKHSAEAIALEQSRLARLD
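Quantitative HTS format: methyltransferase activity on a biotin-tagged H3K9 peptide is measured by AlphaScreen, using a rabbit anti-monomethyl-H3K9 antibody with streptavidin donor and anti-IgG acceptor beads. Final levels are 20 nM enzyme, 500 nM peptide, 20 uM SAM; 2 h RT.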
BAZ2B block = qHTS Assay for Inhibitors of BAZ2B; Potency, µM (top dose mostly 114 µM), inactives show at the top dose activity change, negative = inhibition, most hits filed as inhibitors; AID 504333, 2011; Bromodomain adjacent to zinc finger domain protein 2B (Homo sapiens), Q9UIF8; 4.4% of 360,000 active; AlphaScreen BAZ2B-H3K14Ac peptide displacement; also: % is scaled to controls: 0 for no effect and ±100 for the full control effect; nearly all actives have a fitted effect of over 60% in size
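AlphaScreen luminescence quantifies BAZ2B engagement of H3K14Ac peptide; the protein and biotinylated peptide are both at 50 nM final, buffer PBS pH 7.4 with 0.01% Tween-20, all steps at room temperature.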
HP1b binding inh = HTS for Inhibitors of HP1-beta Chromodomain Interactions with Methylated Histone Tails | AlphaScreen HP1-beta / biotin-H3K9me3 peptide binding | AID 540317, 2011 | Potency, µM (top dose mostly 114 µM), without a hit: at the top dose activity change, negative = inhibition, most hits filed as inhibitors | 0.56% of 390,000 active; also: nearly all actives have a fitted effect of over 70% in size
Target sequence (P83916 whole entry, looked up): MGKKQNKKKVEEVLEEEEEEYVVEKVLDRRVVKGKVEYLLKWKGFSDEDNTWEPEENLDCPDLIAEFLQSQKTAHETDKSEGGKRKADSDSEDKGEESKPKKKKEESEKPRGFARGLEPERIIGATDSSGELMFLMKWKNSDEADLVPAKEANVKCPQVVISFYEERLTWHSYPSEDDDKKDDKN
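AlphaScreen: HP1-beta (50 nM) preformed 30 min with biotin-H3(1-18)K9me3 peptide (50 nM) in PBS pH 7.4, 0.01% Tween-20. Compound added for 30 min at RT, then streptavidin donor/nickel chelate acceptor beads (10 ug/mL) for 30 min.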
JMJD2A Tudor = qHTS Assay for Inhibitors of JMJD2A-Tudor Domain; Potency, µM (series often up to 114 µM), for the others: at the top dose activity change, negative = inhibition, actives largely listed as inhibitors; AID 504339, 2011; Lysine-specific demethylase 4A (Homo sapiens), O75164; AlphaScreen JMJD2A-Tudor / H3K4me3 peptide binding; 4.4% of 390,000 active; also: % is scaled to controls: 0 for no effect and ±100 for the full control effect; nearly all actives have a fitted effect of over 50% in size
12-LOX inh = Primary qHTS assay for inhibitors of human arachidonate 12S-lipoxygenase (ALOX12): Round 2; purified 12hLO, xylenol orange hydroperoxide absorbance; AID 1671190, 2021; 1.1% of 580,000 active; Potency, µM (top dose mostly 108 µM), for the others: top-dose activity change, negative = inhibition, usual class: inhibitors; Polyunsaturated fatty acid lipoxygenase ALOX12 (Homo sapiens), P18054; also: % is scaled to controls: 0 for no effect and ±100 for the full control effect
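Purified human 12hLO at 150 nM in 25 mM Hepes, 0.01% Triton X-100, pH 7.0, preincubated 15 min at room temperature with compound. Reaction started with 40 uM arachidonic acid, 30 min at room temperature. Hydroperoxide measured by Fe-xylenol orange, 573/405 nm absorbance ratio.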
Sfp inh = qHTS Assay for Inhibitors of Bacillus subtilis Sfp phosphopantetheinyl transferase (PPTase); 4'-phosphopantetheinyl transferase ffp (Bacillus subtilis), Q9F4F7; Biochemical Sfp PPTase activity, qHTS; Potency, µM, without a hit: largest response in the series, negative = inhibition, hits mostly inhibitors; 3.5% of 310,000 active; AID 1490, 2009;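 also: the enzyme is Sfp with the accession as filed and its product quenches rhodamine fluorescence; 0% = enzyme reaction without inhibitor and -100% = no enzyme wells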
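Fluorescence-quenching assay with 15 nM Sfp, 5 uM rhodamine-CoA and 12.5 uM BHQ-2-labelled ybbR peptide in pH 7.6 Hepes/MgCl2 buffer. Enzyme was pre-incubated with compound for 15 min at room temperature. Rate was taken from the 30-min fluorescence change (525/598 nm).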
* marks the source's active call; other numbers are inactive results; ? = inconclusive; nt = not tested or not shown; ! = not confirmed by another sample; [ ] = remark or other dose. Calls follow the shape of the dose curve; as a rule, active = well fitted curve in the direction sought with a large enough effect; inconclusive = small, poorly fitted or top-dose-only effect, or another doubt; inactive = no such curve, though single readings can be large; an effect the other way counts as inactive or inconclusive. Potency is read from the fitted curve at half-maximal effect.

SMILES	G9a block	BAZ2B block	HP1b binding inh	JMJD2A Tudor	12-LOX inh	Sfp inh
O=C(CSc1ccc(-c2ccccn2)nn1)N1CCCc2ccccc21	?	8.9µM*	14%	7.9µM*	5%	9%
O=C(NCc1ccc(-c2nc3ccccc3s2)o1)c1ccccc1Br	nt	nt	nt	nt	-21%	nt
CN(C)CC[C@H](c1ccc(Cl)cc1)c1ccccn1	22%[21.5 µM]	nt	nt	nt	?	17%
CC(=O)NCCN=Cc1sc2ccccc2c1O	-6%[0.0925 µM]	-35%	25%	-1%	-15%	-11%
Cc1ccc2nsnc2c1NC(=S)NC(=O)c1ccco1	3.2µM*	-27%	-5%	-28%	?	50µM*
COc1ccc(C2Nc3cccc4cccc(c34)N2)cc1	35µM*	40µM*	?	?	?	2%
Cc1ccccc1OCCCC(=O)Nc1ccc2c(c1)OCO2	20µM*	-9%	7%	-20%	?	-16%
COC(=O)c1ccc(NC(=S)NC(=O)C2CCC2)cc1	79µM*	-6%	47%	-6%	?	-4%
C=CCn1cccc(C(=O)Nc2ccc(N(C)C)cc2)c1=O	13µM*	-27%	-21%	?	nt	10%
COc1cccc(/C=N/n2c(=S)n(C)c3cc(C)c(C)cc32)c1OC	?	-4%[57.1 µM]	7%	-31%	-1%	4%
CC1(CNCc2ccccc2)COc2ccc(C(=O)Nc3cccnc3)cc2N1 (stereo not drawn)	nt	nt	nt	nt	46%[176 µM]	nt
O=S(=O)(Nc1cccc2cccnc12)c1cccs1	nt	nt	29%	79µM*	nt	nt
Cc1nc(SC(C)c2ccc(Cl)cc2)sc1CC(N)=O (stereo not drawn)	nt	nt	nt	nt	1%	nt
COc1ccc(/C=C2/C(=O)ON=C2c2ccccc2)cc1OC	7%[0.501 µM]	?	4%	79µM*	?	35µM*
CC(C)c1noc(-c2cn(C3CCCN(C(=O)c4cccc(Cl)c4)C3)nn2)n1 (stereo not drawn)	nt	nt	nt	nt	7%	nt
CNCCNC[C@H](Cc1cccc2ccccc12)NCCc1ccccc1	nt	nt	-1%	?	-1%	nt
O=C(NC(=S)Nc1ccc(Cc2ccncc2)cc1)c1ccccc1	?	?	?	-34%	?	-14%
COCCN1CC(CO)C2(CCN(C(=O)CN3CCOCC3)CC2)C1 (stereo not drawn)	nt	nt	nt	nt	38%	nt
CCOC(=O)N1CCc2c(sc(NCc3sccc3C)c2C(=O)Nc2ccc(OC)cc2OC)C1	3.5µM*	?	-2%	?	?	nt
CC(=O)N[C@@H](CSC/C=C(\C)CC/C=C(\C)CCC=C(C)C)C(=O)O	-7%[59 µM]	nt	nt	nt	nt	?
CCCN(CCC)Cc1c(C(=O)N/N=C/C(C)=C\c2ccco2)nnn1-c1nonc1N	?	?	-11%	-34%	?	-16%
O=C(O)c1ccccc1C(=O)NNc1ccc(F)cc1	?	-21%	-24%	40µM*	?	?
O=C(/C=C\c1ccco1)Nc1ccc(N2CCN(C(=O)c3ccccc3)CC2)cc1	?	71µM*	-12%	-27%	16%	0%
OCC1CN(Cc2ccccc2)CC12CCN(Cc1ccccn1)CC2 (stereo not drawn)	nt	nt	nt	nt	108%	nt
CN(C)[C@@H]1CN(Cc2cccc(C#N)c2)CC[C@@H]1CNC(=O)C1CC1	nt	nt	nt	nt	65%	nt
SMILES	G9a block	BAZ2B block	HP1b binding inh	JMJD2A Tudor	12-LOX inh	Sfp inh
CN(Cc1cccc(C#N)c1)C(=O)c1cnc2ccccc2n1	nt	nt	nt	nt	12%	nt
CSc1nsc(SCC(=O)Nc2ccccc2C(=O)O)n1	7.9µM*	?	36%	?	?	-45%
CCOC(=O)C1CCN(S(=O)(=O)c2ccc3c4c2CC(=O)N4CC(C)S3)CC1 (stereo not drawn)	35µM*	-27%	25%	-16%	?	-11%
NS(=O)(=O)c1cccc(NC(=O)CSc2ncnc3ccccc23)c1	16%[59 µM]	-2%	25%	-11%	8%	9%
COc1ccc(C(NC(=O)CN2C(=O)NC3(CCc4ccccc43)C2=O)c2ccc(OC)cc2)cc1 (stereo not drawn)	50µM*	1%	0%	-28%	-11%	nt
COc1ccc2sc(-c3ccccc3OC)c(-c3ccc(SC)cc3)c2c1	nt	nt	nt	nt	0%	nt
CCN(CC)S(=O)(=O)c1ccc(N(C)CCOc2ccc(Br)cc2)nc1	nt	nt	nt	nt	-1%	nt
Cc1ccc(F)c(Nc2ncnc3c2oc2ccccc23)c1	nt	nt	nt	nt	4.5µM*	nt
COc1ccc(Cc2n[nH]c(=S)n2C)cc1Br	?	11%	5%	20µM*	?	?
O=C(NC(=S)Nc1ccc(N2CCOCC2)c(Cl)c1)c1sc2ccccc2c1Cl	1.3µM*	-35%	5%	-11%	-5%	?
CCCCCCCCOc1ccc(C(=O)O)cc1	-6%[0.501 µM]	-2%	36%	-12%	10%	nt
CCOC(=O)c1c(-c2cccs2)csc1N	50µM*	-38%	?	-35%	45µM*	-21%
CCN(CC)S(=O)(=O)c1ccc(N2CCCC2)c(NS(=O)(=O)c2ccc([N+](=O)[O-])cc2)c1	10µM*	-38%	2%	-26%[57.1 µM]	-15%	16%
C[C@@H]1CC2C3CCC4=CC(=O)C=CC4(C)[C@@]3(F)[C@@H](O)CC2(C)[C@@]1(O)C(=O)CO (stereo partly drawn)	2.5µM*	nt	nt	nt	nt	1%
CN(C(=O)CO/N=C/c1ccc(Cl)cc1)c1ccccc1	5%	9%	17%	-2%	-3%	12%
Cc1cc(Cl)ccc1NS(=O)(=O)c1cc2[nH]c(=O)c(=O)[nH]c2cc1C	3%[59 µM]	-13%	14%	-13%	?	nt
CC(C)N(Cc1ccccc1)C(=O)COC(=O)C1CCN(c2ccc(C(F)(F)F)cn2)CC1	35µM*	6%	?	11%	-10%	nt
Cc1cccc(NC(=O)c2ccc(N3CCOCC3)c([N+](=O)[O-])c2)n1	20%[59 µM]	?	-18%	?	3%	18%
COC(=O)c1ccc(NC(=O)CN2CCN(S(=O)(=O)c3cc(Cl)ccc3OC)CC2)cc1	35µM*	3%	22%	-9%	-5%	1%
CC1CCN(CCCNC(=O)CN2C(=O)CSc3ccc(S(=O)(=O)N4CCC(C)CC4)cc32)CC1	4%[59 µM]	-7%	?	56µM*!	0%	10%
CN(C)c1oc(-c2ccccc2[N+](=O)[O-])nc1C#N	7.1µM*	-38%	?	16µM*	7%	10µM*
